Assay results published in PubChem BioAssay AID1159580 (chemical genetic matrix, 2015).
Where “and” joins values, the source holds several entries; their conditions need not be identical. Identical values can stand only once. Out of some 5,500 compounds screened, about 2,000 (36%) were called active. Not shown: some 18% with an inconclusive outcome. Rule as the data show it: active = normalized growth mostly below about 0.91 (no sharp cut-off); inconclusive = no clear call, values can overlap the other calls; inactive = mostly above about 0.92. The list shows a part of the results.

Experiment: chemical genetic growth profiling, strain panel (AID 1159580);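 also: tested at 20 µM; growth read once vehicle control cultures reached saturation at 30 °C; 1 = growth at the plate median or of vehicle wells; lower values mean less growth of the strain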
Settings: S. cerevisiae deletion strains, growth OD

Measured: normalized growth

NC(=O)c1ncn([C@@H]2O[C@H](CO)[C@@H](O)[C@H]2O)n1
inactive: locus YAL013W, strain DEP1, stronger effect = lower value 1 | locus YAL021C, strain ccr4, stronger effect = lower value 1.02 | locus YAL026C, strain drs2, stronger effect = lower value 0.995 | locus YAL030W, strain snc1, stronger effect = lower value 0.998 | locus YBL061C, strain skt5, stronger effect = lower value 0.975 | locus YBR009C, strain hhf1, stronger effect = lower value 0.992 | locus YBR021W, strain FUR4, stronger effect = lower value 0.965 | locus YBR023C, strain chs3, stronger effect = lower value 0.981 | locus YBR171W, strain sec66, stronger effect = lower value 0.993 | locus YBR229C, strain ROT2, stronger effect = lower value 0.993 | locus YBR231C, strain swc5, stronger effect = lower value 0.997 | locus YBR279W, strain paf1, stronger effect = lower value 0.978 | locus YCL011C, strain gbp2, stronger effect = lower value 0.981 | locus YCL016C, strain dcc1, stronger effect = lower value 0.979 | locus YCL029C, strain bik1, stronger effect = lower value 0.981 | locus YCL061C, strain MRC1, stronger effect = lower value 0.983 | locus YCL069W, strain vba3, stronger effect = lower value 0.996 | locus YCR088W, strain abp1, stronger effect = lower value 0.994 | locus YDL005C, strain med2, stronger effect = lower value 0.982 | locus YDL035C, strain GPR1, stronger effect = lower value 1.02 | locus YDL040C, strain nat1, stronger effect = lower value 0.978 | locus YDL074C, strain BRE1, stronger effect = lower value 1.04 | locus YDL101C, strain DUN1, stronger effect = lower value 0.998 | locus YDL134C, strain PPH21, stronger effect = lower value 1 | locus YDL185W, strain tfp1, stronger effect = lower value 0.978 | locus YDL192W, strain arf1, stronger effect = lower value 0.98 | locus YDR001C, strain nth1, stronger effect = lower value 0.996 | locus YDR069C, strain doa4, stronger effect = lower value 0.989 | locus YDR101C, strain arx1, stronger effect = lower value 0.993 | locus YDR137W, strain rgp1, stronger effect = lower value 0.97 | locus YDR150W, strain NUM1, stronger effect = lower value 0.988 | locus YDR159W, strain sac3, stronger effect = lower value 0.978 | locus YDR162C, strain NBP2, stronger effect = lower value 0.968 | locus YDR195W, strain ref2 0.979 | locus YDR297W, strain sur2, stronger effect = lower value 0.99 | locus YDR318W, strain mcm21, stronger effect = lower value 0.995 | locus YDR334W, strain swr1, stronger effect = lower value 0.99 | locus YDR335W, strain msn5, stronger effect = lower value 0.991 | locus YDR388W, stronger effect = lower value 0.995 | locus YDR392W, strain spt3, stronger effect = lower value 0.995 | locus YDR502C, strain sam2, stronger effect = lower value 0.992 | locus YEL003W, strain gim4, stronger effect = lower value 0.999 | locus YEL037C, strain rad23, stronger effect = lower value 0.993 | locus YEL061C, strain CIN8 (second series), stronger effect = lower value 0.994 | locus YEL061C, strain CIN8, stronger effect = lower value 0.999 | locus YER015W, strain faa2, stronger effect = lower value 0.988 | locus YER016W, strain bim1, stronger effect = lower value 0.988 | locus YER110C, stronger effect = lower value 0.989 | locus YER111C, strain swi4, stronger effect = lower value 0.996 | locus YER155C, strain BEM2 (second series), stronger effect = lower value 0.989 | locus YER155C, strain BEM2, stronger effect = lower value 0.995 | locus YER167W, strain BCK2, stronger effect = lower value 1.01 | locus YFR010W, strain ubp6, stronger effect = lower value 0.999 | locus YGL078C, strain dbp3, stronger effect = lower value 0.985 | locus YGL086W, strain mad1, stronger effect = lower value 0.997 | locus YGL167C, strain pmr1, stronger effect = lower value 0.983 | locus YGL173C, strain kem1, stronger effect = lower value 0.974 | locus YGL227W, strain vid30, stronger effect = lower value 0.986 | locus YGL240W, strain doc1, stronger effect = lower value 0.984 | locus YGL248W, strain PDE1, stronger effect = lower value 0.996 | locus YGL253W, strain hxk2, stronger effect = lower value 0.982 | locus YGR078C, strain PAC10, stronger effect = lower value 1.02 | locus YGR135W, strain pre9, stronger effect = lower value 0.979 | locus YGR229C, strain SMI1, stronger effect = lower value 1.01 | locus YGR252W, strain gcn5, stronger effect = lower value 0.993 | locus YHR013C, strain ard1, stronger effect = lower value 0.953 | locus YHR027C, strain rpn1, stronger effect = lower value 0.974 | locus YHR030C, strain SLT2, stronger effect = lower value 0.999 and 0.988 | locus YHR079C, strain IRE1 (second series), stronger effect = lower value 1 | locus YHR079C, strain IRE1, stronger effect = lower value 0.98 | locus YHR094C, strain hxt1, stronger effect = lower value 0.981 | locus YHR129C, strain ARP1, stronger effect = lower value 1.01 | locus YHR142W, strain chs7, stronger effect = lower value 0.999 | locus YHR200W, strain rpn10, stronger effect = lower value 0.993 | locus YIL066C, strain RNR3, stronger effect = lower value 0.995 | locus YIL073C, strain SPO22, stronger effect = lower value 0.946 | locus YIL125W, strain kgd1, stronger effect = lower value 0.997 | locus YIR030C, strain dcg1, stronger effect = lower value 0.99 | locus YJL092W, strain hpr5, stronger effect = lower value 0.992 | locus YJL095W, strain BCK1 (second series), stronger effect = lower value 0.987 | locus YJL095W, strain BCK1, stronger effect = lower value 1.02 and 0.977 | locus YJL115W, strain asf1, stronger effect = lower value 0.994 | locus YJL129C, strain trk1, stronger effect = lower value 0.995 | locus YJL134W, strain LCB3, stronger effect = lower value 1 | locus YJL154C, strain vps35, stronger effect = lower value 1.01 | locus YJL164C, strain tpk1, stronger effect = lower value 0.978 | locus YJL166W, strain qcr8, stronger effect = lower value 0.988 | locus YJL168C, strain set2, stronger effect = lower value 1 | locus YJL187C, strain SWE1 (second series), stronger effect = lower value 0.983 | locus YJL187C, strain SWE1, stronger effect = lower value 0.986 | locus YJR043C, strain POL32, stronger effect = lower value 0.977 | locus YJR066W, strain TOR1, stronger effect = lower value 0.959
